# p53 reactivation: mutant p53 re-activation in reporter cells; H1299 p53-A138V BP100-luciferase reporter, luminescence, 24 h; Potency, µM (titrated, usually from 92.2 µM), without a hit: top-dose activity change, positive = activation, hits mostly activators; 0.063% of 320,000 active; note: % of control where 0% means no effect; nearly all actives have a fitted effect of over 45% in size
#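 H1299 (p53-null), stable ts p53-A138V + BP100-Luc; 1000 cells/well, Opti-MEM/10% FBS; cpd 4 pt, 1:5; 24 h, 37 deg C, 5% CO2; detection reagent 10 min RT; luminescence.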
# A-T KAP1 phos: potential ataxia-telangiectasia treatments restoring KAP-1 phosphorylation. 0.19% of 320,000 active. F2112 A-T fibroblasts, KAP-1 phosphorylation AlphaLISA; neocarzinostatin DNA damage 30 min before lysis. AID 485349. Potency, µM (highest dose often 57.5 µM), for the others: at the top dose activation, most hits filed as activators; note: % of control where 0% means no effect; nearly all actives have a fitted effect of over 45% in size
#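 hTERT-immortalized A-T patient fibroblasts (F2112), 500 cells/well in OPTI-MEM, 1% FBS, got compounds for 60 min, then NCS for 30 min at 37C. Lysates were then assayed for phospho-KAP-1 by AlphaLISA (anti-pKAP1 donor, anti-KAP1 acceptor beads), 6 hr at 25C.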
# SW480 rerep: induces DNA re-replication in SW480 colon adenocarcinoma cells. SW480 DNA re-replication, Hoechst DNA content imaging, 48 h. Potency, µM (top dose mostly 46.1 µM), for the others: at the highest dose re-replication activation, actives largely listed as activators. 1.8% of 340,000 active. AID 624297; note: % of control where 0% means no effect; nearly all actives have a fitted effect of over 55% in size
#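 Treated cells incubate 48 hr (37 C, 5% CO2), are stained 40 min with Hoechst, and nuclear fluorescence is enumerated; a rise in nuclei with high DNA signal marks re-replication.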
# ELG1 repair inh: blocks ELG1-dependent DNA repair in HEK293T cells. HEK293T ELG1-luciferase reporter, luminescence, 16 h; DNA damage induced by 5-fluorouridine. Potency, µM (series often up to 46.1 µM), inactives show at the top dose activity change, negative = inhibition, actives largely listed as inhibitors. 2.3% of 330,000 active; note: % is set by controls: 0 for no effect and ±100 for the full control effect; nearly all actives have a fitted effect of over 55% in size
#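 DMSO vehicle served as the neutral condition. Each well held 2,000 cells given 5-fluorouridine plus compound; after 16 hr at 37 °C/5% CO2, ONE-Glo was added and luciferase measured 30 min later.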
# MCF10A rerep: induces DNA re-replication in MCF 10a normal breast cells; Potency, µM (highest dose often 46.1 µM), for the others: top-dose activity, positive = re-replication, hits mostly activators; 2.9% of 350,000 active; MCF 10A DNA re-replication, Hoechst nuclear intensity, 48 h; AID 624296; note: % of control where 0% means no effect; nearly all actives have a fitted effect of over 50% in size
# ELG1 genotoxic: genotoxicity induction in ELG1-luciferase HEK293T cells; Potency, µM (titrated, usually from 46 µM), for the others: at the top dose activity change, positive = activation, actives largely listed as activators; AID 504466; HEK293T ELG1-luciferase reporter, luminescence, 16 h; 1.3% of 330,000 active; note: % of control where 0% means no effect; nearly all actives have a fitted effect of over 60% in size
#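 Screening used a luciferase reporter fused to human ELG1 in HEK293T cells. Luminescence was read on a CCD plate imager after 16 hr exposure and 30 min ONE-Glo incubation.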
# Starred values were filed as active, the others as inactive; ? = inconclusive; . = not tested or not shown; [ ] = dose if it differs, or a comment. Hits are enriched below; roughly 7.1% of the tested compounds scored in any of these assays. Calls come from the whole dose curve; as a rule, active = well fitted curve in the direction sought with a large enough effect; inconclusive = small, poorly fitted or top-dose-only effect, or another doubt; inactive = no such curve, though single readings can be large; an effect the other way counts as inactive or inconclusive. Potency is the fitted concentration of half-maximal effect.
SMILES,p53 reactivation,A-T KAP1 phos,SW480 rerep,ELG1 repair inh,MCF10A rerep,ELG1 genotoxic
COc1ccc(Nc2oc(COc3ccc(C)cc3)nc2C#N)cc1,?,-2%,-10%,?,15%,1%
CCOc1cc(-c2c(C#N)c(N)nc3c2CCc2ccccc2-3)ccc1O,-9%,0%,?,-21%,?,15%
Cn1cccc1C(=O)N/N=C/c1c(Cl)cccc1Cl,?,7%,-7%,?,0%,16µM*
Cc1c(C)n2c(SCC(=O)Nc3cccc4ccccc34)nnc2[nH]c1=O,-2%,-6%,23µM*,7%,16%,-5%
O=C(CN1CCN(c2ccccn2)CC1)Nc1cccc(Br)c1,0%,16µM*,8%,1%,3%,0%
COc1ccc(C(=O)NC2CCCc3c2cnn3-c2ccc(C)c(C)c2)c(OC)c1OC (configuration not stated),-5%,11%,?,18µM*,?,-6%
O=C(N1CCN(c2ncccn2)CC1)C12CC3CC(CC(C3)C1)C2,.,.,-3%,.,9%,.
COc1ccc(-n2c(=S)[nH]c3cc(C(=O)Nc4ccccc4OC)ccc3c2=O)c(OC)c1,-1%,0%,-23%,16µM*,-2%,-18%
Cc1cccc(C2c3[nH]c4ccccc4c3CCN2C(=O)CN2CCOC2=O)n1 (configuration not stated),-1%,2%[11.5 µM],-8%,7%,4%,3%
COc1cc([C@@H]2c3cc4c(cc3[C@@H](O)[C@@H](CO)[C@@H]2CO)OCO4)cc(OC)c1O[Si](C)(C)C(C)(C)C,-12%,-35%,.,?,.,-7%
COCCn1c(SCC(=O)N2CCCCC2)nc2c([nH]c3ccccc32)c1=O,2%,2%,10%,16µM*,18%,-12%
Cc1nc(SCc2nc3ccccc3[nH]2)c2oc3cc([N+](=O)[O-])ccc3c2n1,2%,1%,-4%,23µM*,-4%,0%
CCCCCCC(NC(=O)c1ccc(C)cc1)C(=O)O (configuration not stated),-4%,7%,4%,?,-39%,-3%
COc1ccc2c(c1)C(=O)[C@H](O)[C@@H](c1ccc(OC)c(Br)c1)O2,22%,1%,4.1µM*,-20%,?,?
COc1cc(CC(=O)Nc2nc(-c3ccccc3)c(C(C)=O)s2)cc(OC)c1OC,-9%,7%,-53%,8.2µM*,?,-10%
CCn1c(SCC(=O)N2CCC(C)CC2)nc2c1c(=O)n(C)c(=O)n2C,2%,-5%,-6%,-6%,6%,-5%
CCCCc1nnc(NC(=O)Cc2ccc(S(=O)(=O)N3CCOCC3)s2)s1,0%,-10%,-2%,15%,1%,1%
Cc1cc(SCc2ccc(Cl)cc2Cl)nc(=O)[nH]1,-13%,3%,?,-16%,9.2µM*,0%
COc1ccc(NC(=O)c2nc[nH]c2C(=O)Nc2ccccc2C)cc1,2%,-1%,18µM*,-8%,?,-2%
c1cncc(-c2ccc3ncnc(NCc4cccs4)c3c2)c1,1%,-13%,2%,?,9%,5%
CCOC(=O)c1ccccc1Nc1cn(C(C)=O)c2ccccc12,2%,1%,?,-3%,?,12%
CCc1ccc(C(=O)C(C)OC(=O)Cn2[nH]c(=O)c3ccccc3c2=O)cc1 (configuration not stated),7%,19%,6%,0%,2%,-2%
COc1ccccc1N(Cc1ccccc1)S(=O)(=O)c1cccc(C(=O)O)c1,1%,.,-5%,2%,3%,1%
CCOC(=O)c1cnc2ccc(C)cc2c1Nc1ccc(N2CCOCC2)cc1,-21%,-5%,16%,?,21µM*,-45%
CCN(CC)CCOc1ncnc2c1oc1ccccc12,4%,-2%,-15%,13%,?,2%
SMILES,p53 reactivation,A-T KAP1 phos,SW480 rerep,ELG1 repair inh,MCF10A rerep,ELG1 genotoxic
CC(=O)Nc1ccc2ccc3cccc4ccc1c2c34,-2%,.,21µM*,3%,6.5µM*,-3%
Cc1c(NC(=O)COC(=O)C23CC4CC(CC(O)(C4)C2)C3)c(=O)n(-c2ccccc2)n1C,-5%,2%,-10%,15%,-3%,0%
Cc1cc(NC(=O)CSc2nc3ccccc3c(=O)n2C2CCCC2)no1,-3%,.,1.3µM*,7%,1.3µM*,16%
CCOc1ccc(-c2nc(CSCC(=O)NC3CC3)c(C)o2)cc1,-6%,1%,-1%,14%,9%,0%
Cn1c(SCc2ccccc2Cl)nc2ccccc21,?,.,7%,?,?,5.8µM*
N#CC(C#N)=C1CCCc2sccc21,.,.,11%,.,-4%,.
CC(C)CC(NS(=O)(=O)c1ccccc1)C(=O)O (configuration not stated),-2%,2%,-35%,-2%,-184%[0.0737 µM],-1%
C=CCOc1ccc(/C=C2\SC(=Nc3cccnc3)NC2=O)cc1,5%,-5%,-69%,?,-4%,9%
O=C1COc2ccc(S(=O)(=O)N3CCN(c4cccc(C(F)(F)F)c4)CC3)cc2N1,-3%,11%,?,?,-1%,14%
CCCCc1c(C)nc2ccc(OC)cc2c1SCCC(=O)O,7%,1%,-19%,11%,-4%,7%
CSC1=NCCN1C(=O)C12CC3CC(CC(C3)C1)C2,?,5%,-7%,-9%,?,-8%
Fc1ccc(/C=N/Nc2nccnc2Cl)cc1,5%,3%,-2%,?,5%,?
c1nc(NCc2ccc3c(c2)OCO3)c2cc(-c3ccoc3)ccc2n1,-1%,5%,-4%,1.6µM*,?,-7%
COc1ccc2[nH]c(C(=O)N/N=C/c3ccccc3OC)cc2c1,-1%,-7%,?,?,27%,-4%
COc1ccc(C)cc1N=Nc1ccc(O)c2ncccc12,0%,-6%,?,?,17%,14%
COCc1ccc(C(=O)N2CCCC(CCC(=O)NCc3ccccc3F)C2)o1 (configuration not stated),1%,6%,12µM*,-4%,13µM*,4%
Cc1ccccc1S(=O)(=O)N1C[C@H]2CON(C)[C@H]2C[C@H]1c1cccc(-c2ccc(C#N)cc2)c1,.,.,4.1µM*,.,-3%,.

# Source: PubChem
